Test in all cases: NCI-60 one-dose screen, 48 h (100 = growth as untreated, 0 = no growth, -100 = all killed)
The subject of one assay is NCI/ADR-RES ovarian. Particulars: 10 µM.
A further assay deals with T-47D breast. Particulars: 10 µM.
Another assay relates to BT-549 breast. Particulars: 10 µM.
The next assay has as its system MDA-MB-435 melanoma. Particulars: 10 µM.
The test system of a further assay is SW-620 colon. The settings on record: 10 µM.
In the next assay the test system is MCF7 breast.
Another assay has as its system HCT-116 colon. Particulars: 10 µM.
The test system of a further assay is HCC-2998 colon. Particulars: 10 µM.
The subject of the next assay is KM12 colon. Particulars: 10 µM.

The structures appear in SMILES notation. Values joined by “and” are separate entries in the source; they are usually repeats but may differ in a detail not shown here. Identical values can stand only once. The panel holds about 83,000 compounds, 20% with a hit somewhere; the sample as a whole holds those more often.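 Results are percent growth after 48 hours of single-concentration exposure. 100 means growth as in untreated cells, lower positive values show inhibition; negative values down to -100 show cell death.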 Unmarked numbers belong to inactive results. Active and inactive are the calls of the source. Rule for the calls: active = growth percent below 10; inactive = the rest.

On to `CC(C)C1(NC(=O)C2CC3c4cccc5[nH]cc(c45)CC3N(C)C2)OC2(O)C3CCCN3C(=O)C(Cc3ccccc3)N2C1=O` (stereo not drawn), for which the growth with NCI/ADR-RES ovarian was 102%; in the assay on T-47D breast, 103%; in the assay on BT-549 breast it was 91.4%; in the assay on MDA-MB-435 melanoma, 102%; in the assay with SW-620 colon, 103%; in the assay on MCF7 breast (10 µM unless noted), 95.8%. The values for the growth with HCT-116 colon, in the assay on HCC-2998 colon and in the assay on KM12 colon were 95.8%, 105% and 106%, respectively.
Turning to `Cc1cc([N+](=O)[O-])c2ccccc2[n+]1[O-]`, the growth is 7.18% (active) and 0.529% (active) with NCI/ADR-RES ovarian; -6.69% (active) and -8.77% (active) in the assay with T-47D breast; -36.6% (active) and -19.4% (active) in the assay on BT-549 breast; -53.1% (active) and -81.3% (active) in the assay on MDA-MB-435 melanoma; -10.5% (active) and -30% (active) in the assay with SW-620 colon; -11.2% (active) and 4.36% (active) in the assay with MCF7 breast (10 µM unless noted). Moreover, the growth with HCT-116 colon was -26.4% (active) and 0.608% (active); in the assay with HCC-2998 colon it was -67.8% (active) and -90.8% (active); with KM12 colon, -40.8% (active) and -59.2% (active).
For the molecule `CC/C(=C/c1ccc(OC)cc1OC)[N+](=O)[O-]`, the growth is 41.8% in the assay on NCI/ADR-RES ovarian; -12.9% (active) in the assay on T-47D breast; 37.1% with BT-549 breast; 46% in the assay on MDA-MB-435 melanoma; -20.1% (active) in the assay with SW-620 colon; 0.465% (active) in the assay with MCF7 breast (10 µM unless noted). Also, the growth with HCT-116 colon is -58.8% (active); with HCC-2998 colon, 102%; in the assay on KM12 colon it was 25.5%.
Take `COc1cc([C@@H]2c3cc4c(c(O)c3C[C@H]3COC(=O)[C@@H]32)OCO4)cc(OC)c1OC`: the growth in the assay on NCI/ADR-RES ovarian was -28.9% (active); with T-47D breast, 60.8%; in the assay on BT-549 breast, -12.9% (active); in the assay with MDA-MB-435 melanoma, -19.6% (active); with SW-620 colon, 15.9%; in the assay with MCF7 breast (10 µM unless noted), 8.86% (active). For the same molecule, the values for the growth in the assay with HCT-116 colon, with HCC-2998 colon and in the assay on KM12 colon were -38.4% (active), -54.8% (active) and 0.358% (active), respectively.
As for `COc1cc2c(c(OC)c1OC)-c1ccc(O)c(=O)cc1[C@@H](NC(C)=O)CC2`, the growth with NCI/ADR-RES ovarian is 74.3%; in the assay with T-47D breast, 18.4%; with BT-549 breast, 59.9%; with MDA-MB-435 melanoma it was 45.6%; in the assay on SW-620 colon, 50.2%; with MCF7 breast (10 µM), 7.81% (active). For the same molecule, the growth in the assay with MCF7 breast (100 µM) was -47.9% (active); in the assay on HCT-116 colon it was 26.1%; in the assay with HCC-2998 colon, 66.9%; with KM12 colon it was 57.4%.
As to `COC1CC2C=C(C)/C=C/C=C/C(=O)NC(c3ccccc3)C/C=C/CCC(O)CC(=O)C2=C1O` (stereo not drawn), the growth in the assay on NCI/ADR-RES ovarian is -44.5% (active); in the assay with T-47D breast, -65.5% (active); with BT-549 breast it was -98% (active); in the assay on MDA-MB-435 melanoma, -90.5% (active); in the assay on SW-620 colon it was -75.9% (active); with MCF7 breast (10 µM unless noted), -68.8% (active). The growth in the assay on HCT-116 colon is -96.7% (active); with HCC-2998 colon, -53% (active); with KM12 colon it was -76.1% (active).
As for `O=[N+]([O-])c1ccc(Br)c([N+](=O)[O-])c1`, the growth in the assay on NCI/ADR-RES ovarian is 99%; with T-47D breast it was 54.4%; in the assay with BT-549 breast, 104%; in the assay on MDA-MB-435 melanoma it was 102%; in the assay on SW-620 colon, 44.4%; in the assay with MCF7 breast (10 µM unless noted), 52.5%. Moreover, the growth in the assay with HCT-116 colon is 32.3%; in the assay on HCC-2998 colon it was 96.2%; in the assay with KM12 colon, 53.6%.
In the case of `C/C1=C\[C@H](C)C[C@H](C)OC(=O)C[C@H](c2ccc(O)cc2)NC(=O)[C@@H](Cc2c(Br)[nH]c3ccccc23)N(C)C(=O)[C@H](C)NC(=O)[C@@H](C)C1`, the growth is -21.9% (active) with NCI/ADR-RES ovarian; 4.52% (active) in the assay on T-47D breast; -76.6% (active) in the assay with BT-549 breast; -12.2% (active) in the assay on MDA-MB-435 melanoma; 6.45% (active) with SW-620 colon; 9.48% (active) with MCF7 breast (10 µM unless noted). Besides, the results for the growth in the assay on HCT-116 colon, with HCC-2998 colon and in the assay on KM12 colon were 0.922% (active), -86.3% (active) and -4.41% (active), respectively.
As to `CC(C)c1cc([N+](=O)[O-])cc([N+](=O)[O-])c1O`, the growth with NCI/ADR-RES ovarian was 97.3%; in the assay on T-47D breast it was 97.3%; in the assay on BT-549 breast, 96.4%; in the assay on MDA-MB-435 melanoma, 108%; in the assay on SW-620 colon, 100%; in the assay with MCF7 breast (10 µM unless noted) it was 93.3%. The growth was 103% with HCT-116 colon, 87.4% with HCC-2998 colon and 88.1% in the assay with KM12 colon.
Take `Cn1c(O)c(N=O)c(=O)n(C)c1=O`: the growth was 101% and 102% with NCI/ADR-RES ovarian; 101% and 97% with T-47D breast; 109% and 99% with BT-549 breast; 113% and 93.3% in the assay on MDA-MB-435 melanoma; 97% and 98.9% in the assay with SW-620 colon; 104% and 97.2% with MCF7 breast (10 µM unless noted). In addition, the growth with HCT-116 colon is 113% and 97.3%; in the assay on HCC-2998 colon it was 107%; with KM12 colon, 102% and 98.6%.
In the case of `NC(=O)c1cc([N+](=O)[O-])c(Cl)c([N+](=O)[O-])c1`, the growth in the assay with NCI/ADR-RES ovarian was 111%; in the assay on T-47D breast, 27.5%; with BT-549 breast, 113%; with MDA-MB-435 melanoma, 109%; in the assay with SW-620 colon, -85.2% (active); with MCF7 breast (10 µM unless noted), 22.3%. Moreover, the figures for the growth with HCT-116 colon, in the assay with HCC-2998 colon and in the assay on KM12 colon were -79.3% (active), 109% and 91.6%, respectively.
Turning to `COc1ccccc1[As]=[As]c1ccccc1OC` (stereo not drawn), the growth with NCI/ADR-RES ovarian is -72% (active); in the assay with T-47D breast it was -47.2% (active); with BT-549 breast it was -91.9% (active); in the assay with MDA-MB-435 melanoma, -73.2% (active); with SW-620 colon, -66.3% (active); in the assay with MCF7 breast (10 µM unless noted) it was -38.3% (active). Moreover, the growth with HCT-116 colon is -71.3% (active); with HCC-2998 colon it was -98.2% (active); with KM12 colon, -81.8% (active).
Take `CC1CCC2(OC1)OC1C(O)C3C4CCC5CC(OC6OC(CO)C(OC7OC(CO)C(O)C(OC8OCC(O)C(O)C8O)C7OC7OC(CO)C(O)C(OC8OC(CO)C(O)C(O)C8O)C7O)C(O)C6O)C(O)CC5(C)C4CCC3(C)C1C2C` (stereo not drawn): the growth was -59.4% (active) with NCI/ADR-RES ovarian; 50.1% with T-47D breast; -74.8% (active) in the assay on BT-549 breast; 47.5% in the assay on MDA-MB-435 melanoma; 51.2% with SW-620 colon; -34% (active) in the assay on MCF7 breast (10 µM). Also, the growth in the assay with MCF7 breast (100 µM) was -84.7% (active) and -85.4% (active); in the assay with HCT-116 colon, -72% (active); with KM12 colon, 34.2%.

The record behind these values is PubChem BioAssay (NCI).
